{
  "source": "PubChem BioAssay (NCATS)",
  "key": {"[1]": {"molecular_target": "Aldehyde dehydrogenase, mitochondrial (Homo sapiens) (UniProt P05091)", "experiment": "qHTS for Inhibitors of the Aldehyde Dehydrogenase Family (ALDH2) Primary screen (AID 2061308); also: nearly all actives have a fitted effect of over 55% in size"}, "[2]": {"molecular_target": "Retinaldehyde dehydrogenase 3 (Homo sapiens) (UniProt P47895)", "experiment": "qHTS for Inhibitors of the Aldehyde Dehydrogenase Family (ALDH1A3) Primary screen (AID 2061315)"}},
  "note": "Inconclusive results are not listed. A call without a number means that no potency is given here. Active and inactive are the calls of the source. Calls follow the shape of the dose curve; as a rule, active = well fitted curve in the direction sought with a large enough effect; inconclusive = small, poorly fitted or top-dose-only effect, or another doubt; inactive = no such curve, though single readings can be large; an effect the other way counts as inactive or inconclusive.",
  "data": [
    {"smiles": "O=C(O)c1ccc(-c2ccc3ncnc(NCC4CCCO4)c3c2)o1", "note": "(configuration not stated)", "values": [
      {"measurement": "Potency", "setting": "[1]", "result": "inactive"},
      {"measurement": "Potency", "setting": "[2]", "result": "inactive"}
    ]},
    {"smiles": "N#Cc1cnc(NS(=O)(=O)c2ccc(NC(=O)Cc3ccc(F)c(Cl)c3)cc2)s1", "values": [
      {"measurement": "Potency", "setting": "[1]", "result": "inactive"},
      {"measurement": "Potency", "setting": "[2]", "result": "inactive"}
    ]},
    {"smiles": "Cc1sc(NC(=O)Cc2ccc3c(c2)OCO3)nc1-c1ccc2c(c1)CCN2C(=O)c1ccccc1F", "values": [
      {"measurement": "Potency", "setting": "[1]", "result": "inactive"},
      {"measurement": "Potency", "setting": "[2]", "result": "inactive"}
    ]},
    {"smiles": "COc1ccc(-c2nnc3n2N=C(c2ccccc2OC)CS3)c(OC)c1", "values": [
      {"measurement": "Potency", "setting": "[1]", "result": "inactive"},
      {"measurement": "Potency", "setting": "[2]", "result": "inactive"}
    ]},
    {"smiles": "CC1(C)CC(=O)C2=C(C1)NC(Nc1nc3ccccc3o1)=NC21CCCCC1", "values": [
      {"measurement": "Potency", "setting": "[1]", "result": "inactive"},
      {"measurement": "Potency", "setting": "[2]", "result": "inactive"}
    ]},
    {"smiles": "Cc1cc(S(=O)(=O)Nc2cnccc2C(=O)Nc2nc(-c3ccccc3)cs2)c(C)o1", "values": [
      {"measurement": "Potency", "setting": "[1]", "result": "inactive"},
      {"measurement": "Potency", "setting": "[2]", "result": "inactive"}
    ]},
    {"smiles": "O=C(Nc1nc(-c2ccccc2)cs1)c1ccncc1NS(=O)(=O)c1cccc2cccnc12", "values": [
      {"measurement": "Potency", "setting": "[1]", "result": "inactive"},
      {"measurement": "Potency", "setting": "[2]", "result": "inactive"}
    ]},
    {"smiles": "C[C@@]12CC[C@@H]3[C@@](CC[C@H]4[C@@]3(C)CCC[C@@]4(C)C(=O)O)(CC1=O)C2", "values": [
      {"measurement": "Potency", "setting": "[1]", "result": "inactive"},
      {"measurement": "Potency", "setting": "[2]", "result": "inactive"}
    ]},
    {"smiles": "Cc1cc(N[S+](=O)([O-])c2cc3c(cc2Cl)CCC(=O)N3)ccc1Br", "values": [
      {"measurement": "Potency", "setting": "[1]", "result": "inactive"},
      {"measurement": "Potency", "setting": "[2]", "result": "inactive"}
    ]},
    {"smiles": "COc1cc(C(=O)OC[C@@]2(O)CO[C@@H](O[C@H]3[C@H](Oc4ccc(O)cc4)O[C@H](CO)[C@@H](O)[C@@H]3O)[C@@H]2O)cc(OC)c1O", "values": [
      {"measurement": "Potency", "setting": "[1]", "result": "inactive"},
      {"measurement": "Potency", "setting": "[2]", "result": "inactive"}
    ]},
    {"smiles": "Cc1noc(-c2ccc(-c3ccc(CC(=O)O)cc3)cc2)c1NC(=O)O[C@H](C)c1ccccc1Cl", "values": [
      {"measurement": "Potency", "setting": "[1]", "result": "inactive"},
      {"measurement": "Potency", "setting": "[2]", "result": "inactive"}
    ]},
    {"smiles": "Cc1csc(CNc2ncnc3ccc(-c4ccco4)cc23)c1", "values": [
      {"measurement": "Potency", "setting": "[1]", "result": "inactive"},
      {"measurement": "Potency", "setting": "[2]", "result": "inactive"}
    ]},
    {"smiles": "CCn1cnc2c(Nc3cc(F)cc(F)c3)nc(C(=O)COc3c(F)c(F)cc(F)c3F)nc21", "values": [
      {"measurement": "Potency", "setting": "[1]", "result": "inactive"},
      {"measurement": "Potency", "setting": "[2]", "result": "inactive"}
    ]},
    {"smiles": "CNc1oc(-c2cccc3ncccc23)nc1C#N", "values": [
      {"measurement": "Potency", "setting": "[1]", "result": "inactive"},
      {"measurement": "Potency", "setting": "[2]", "result": "inactive"}
    ]},
    {"smiles": "CC1=C(C(=O)Nc2ccon2)C(c2ccccc2Br)N=C(Nc2nc3ccccc3o2)N1", "note": "(configuration not stated)", "values": [
      {"measurement": "Potency", "setting": "[1]", "result": "inactive"},
      {"measurement": "Potency", "setting": "[2]", "result": "inactive"}
    ]},
    {"smiles": "O=C(Nc1nc(-c2ccccc2)cs1)c1ccncc1NS(=O)(=O)c1ccc(N2CCCC2=O)cc1", "values": [
      {"measurement": "Potency", "setting": "[1]", "result": "inactive"},
      {"measurement": "Potency", "setting": "[2]", "result": "inactive"}
    ]},
    {"smiles": "Cc1sc(NC(=O)Cc2ccc3c(c2)OCO3)nc1-c1ccc2c(c1)CCN2C(=O)C1CCCCC1", "values": [
      {"measurement": "Potency", "setting": "[1]", "result": "inactive"},
      {"measurement": "Potency", "setting": "[2]", "result": "inactive"}
    ]},
    {"smiles": "COC1CC(=O)C23C(=O)NC(CC(C)C)C2C(C)C(C)=CC3/C=C(\\C)CCC1O", "note": "(configuration not stated)", "values": [
      {"measurement": "Potency", "setting": "[1]", "result": "inactive"},
      {"measurement": "Potency", "setting": "[2]", "result": "inactive"}
    ]},
    {"smiles": "CC(=O)Nc1cccc(S(=O)(=O)N2CCN(S(=O)(=O)c3c(F)cccc3F)CC2)c1", "values": [
      {"measurement": "Potency", "setting": "[1]", "result": "inactive"},
      {"measurement": "Potency", "setting": "[2]", "result": "inactive"}
    ]},
    {"smiles": "COc1ccc(NC(=O)CN2C(=O)N/C(=C\\c3cccn3-c3ccc(C(=O)NC#N)cc3)C2=O)cc1", "values": [
      {"measurement": "Potency", "setting": "[1]", "result": "inactive"},
      {"measurement": "Potency", "setting": "[2]", "result": "inactive"}
    ]},
    {"smiles": "CCOc1ccc(CCNC(=O)c2csc(Br)n2)cc1OCC", "values": [
      {"measurement": "Potency", "setting": "[1]", "result": "inactive"},
      {"measurement": "Potency", "setting": "[2]", "result": "inactive"}
    ]},
    {"smiles": "N#Cc1cccc(NC(=O)Nc2nnc(-c3ccncc3)s2)c1", "values": [
      {"measurement": "Potency", "setting": "[1]", "result": "inactive"},
      {"measurement": "Potency", "setting": "[2]", "result": "inactive"}
    ]},
    {"smiles": "Cc1cccc(C)c1-n1c(SCC(=O)Nc2ccc(F)cc2)nnc1-c1cccc([S+](=O)([O-])N2CCCC2)c1", "values": [
      {"measurement": "Potency", "setting": "[1]", "result": "inactive"},
      {"measurement": "Potency", "setting": "[2]", "result": "inactive"}
    ]},
    {"smiles": "N#Cc1ccc(-c2ccc(=O)n(CC(=O)NCCc3ccccc3)n2)cc1", "values": [
      {"measurement": "Potency", "setting": "[1]", "result": "inactive"},
      {"measurement": "Potency", "setting": "[2]", "result": "inactive"}
    ]},
    {"smiles": "O=C(c1ccccc1)N1CCN(c2nc(-c3cccs3)nc3ccccc23)CC1", "values": [
      {"measurement": "Potency", "setting": "[1]", "result": "inactive"},
      {"measurement": "Potency", "setting": "[2]", "result": "inactive"}
    ]},
    {"smiles": "Cc1ccnc(NC(=S)N2CCCc3ccc(C(F)(F)F)cc32)c1", "values": [
      {"measurement": "Potency", "setting": "[1]", "result": "inactive"},
      {"measurement": "Potency", "setting": "[2]", "result": "inactive"}
    ]},
    {"smiles": "Cc1ccc(S(=O)(=O)Nc2cnccc2C(=O)NCc2ccccc2)cc1", "values": [
      {"measurement": "Potency", "setting": "[1]", "result": "inactive"},
      {"measurement": "Potency", "setting": "[2]", "result": "inactive"}
    ]},
    {"smiles": "CN[C@@H]1[C@H](O[C@H]2[C@H](O[C@@H]3[C@@H](O)[C@H](O)[C@@H](N=C(N)N)[C@H](O)[C@H]3N=C(N)N)O[C@@H](C)[C@]2(O)CO)O[C@@H](CO)[C@H](O)[C@H]1O", "values": [
      {"measurement": "Potency", "setting": "[1]", "result": "inactive"},
      {"measurement": "Potency", "setting": "[2]", "result": "inactive"}
    ]},
    {"smiles": "Cc1cc(C)nc(NC(=S)N2CCN(c3ncccc3C(F)(F)F)CC2)c1", "values": [
      {"measurement": "Potency", "setting": "[1]", "result": "inactive"},
      {"measurement": "Potency", "setting": "[2]", "result": "inactive"}
    ]},
    {"smiles": "Cn1nnnc1Sc1ncnc2scc(-c3cccc(S(C)(=O)=O)c3)c12", "values": [
      {"measurement": "Potency", "setting": "[1]", "result": "inactive"},
      {"measurement": "Potency", "setting": "[2]", "result": "inactive"}
    ]},
    {"smiles": "COc1ccc2oc(NC3=NC(c4[nH]ncc4Cl)C4=C(CCCC4=O)N3)nc2c1", "note": "(configuration not stated)", "values": [
      {"measurement": "Potency", "setting": "[1]", "result": "inactive"},
      {"measurement": "Potency", "setting": "[2]", "result": "inactive"}
    ]},
    {"smiles": "NC(=O)C1CCN(c2nc(-c3cccc(N)c3)cs2)CC1", "values": [
      {"measurement": "Potency", "setting": "[1]", "result": "inactive"},
      {"measurement": "Potency", "setting": "[2]", "result": "inactive"}
    ]},
    {"smiles": "N#Cc1nc(Nc2cc(F)cc(F)c2)c2ncn(CCN3CCCC3)c2n1", "values": [
      {"measurement": "Potency", "setting": "[1]", "result": "inactive"},
      {"measurement": "Potency", "setting": "[2]", "result": "inactive"}
    ]},
    {"smiles": "C=C1C(=O)OC2C3=C(C)C(=O)CC3C(C)CC(O)C12", "note": "(configuration not stated)", "values": [
      {"measurement": "Potency", "setting": "[1]", "result": "inactive"},
      {"measurement": "Potency", "setting": "[2]", "result": "inactive"}
    ]},
    {"smiles": "N#Cc1cccc(S(=O)(=O)N2CCN(S(=O)(=O)c3ccc4c(c3)OCCO4)CC2)c1", "values": [
      {"measurement": "Potency", "setting": "[1]", "result": "inactive"},
      {"measurement": "Potency", "setting": "[2]", "result": "inactive"}
    ]},
    {"smiles": "O=C1CCCC2=C1C(c1[nH]ncc1Cl)NC(=NCc1ccncc1)N2", "note": "(configuration not stated)", "values": [
      {"measurement": "Potency", "setting": "[1]", "result": "inactive"},
      {"measurement": "Potency", "setting": "[2]", "result": "inactive"}
    ]}
  ]
}
